The record followed here is PubChem BioAssay (Tox21).

Several values for one entry are separate records, joined by “and”; a condition that tells them apart may be missing. Equal values may be shown once. Results filed as inconclusive are left out. Activity calls are given as the source filed them. Unless noted, calls follow the shape of the dose curve; as a rule, active = well fitted curve in the direction sought with a large enough effect in the repeat runs; inconclusive = weak or mixed curves; inactive = no such curve, though single readings can be large; an effect the other way counts as inactive or inconclusive. Positions of bridges follow the written chain, without caps; N, C: chain ends. Non-standard residues stand in square brackets, D forms with d. Residues, ends and D or L forms follow the SMILES beside them. *: point of attachment. Dab(CH2SO3H) = N[C@@H](CCNCS(=O)(=O)O)C(=O)O; X3 = CC[C@@H](C)CCCCC(=O)*; Dab = NCC[C@H](N)C(=O)O

The nature of assay [1]: qHTS assay to identify aromatase inhibitors - cell viability counter screen (AID 743084).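 Also: cells stimulated with testosterone during compound exposure; nearly all actives have a fitted effect of over 55% in size.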 Also: potency is read from the fitted curve at half-maximal effect. For orientation: qHTS replaces the single test concentration by a dilution series.
Assay [2] has as its target Aryl hydrocarbon receptor (Homo sapiens) (UniProt P35869). Description: qHTS assay to identify small molecule that activate the aryl hydrocarbon receptor (AhR) signaling pathway (AID 743085). Also: nearly all actives have a fitted effect of over 15% in size. Also: potency is read from the fitted curve at half-maximal effect.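 As to activation: HG2L7.5c1 human HepG2 liver cells with stably integrated DRE-driven firefly reporter; series mostly up to about 70 µM.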 The gist of the method: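 Reporter assay in engineered HepG2 line HG2L7.5c1, whose plasmid carries twenty dioxin responsive elements upstream of firefly luciferase. Treatment lasted 24 h at 37C; ONE-Glo luminescence gauged induction.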

Assay [3] in a line: qHTS assay to identify small molecule that activate the aryl hydrocarbon receptor (AhR) signaling pathway - cell viability counter screen (AID 743086). Also: nearly all actives have a fitted effect of over 45% in size. Also: potency is read from the fitted curve at half-maximal effect. The gist of the method: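 Cytotoxicity counter screen: CellTiter-Fluor signal (30 min, 37 C) in 4000 HepG2 cells/well carrying the DRE-luciferase reporter, following 24 h compound exposure at 37 C.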
Assay [4] has as its target Peroxisome proliferator-activated receptor gamma (Homo sapiens) (UniProt P37231). Description: qHTS assay to identify small molecule agonists of the peroxisome proliferator-activated receptor gamma (PPARg) signaling pathway (AID 743094; active = well fitted activation curve with a large enough effect in the signal ratio in the repeat runs, not every such curve was filed as active; the % refers to the signal ratio). In short, it runs like this:
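Compounds dissolved in DMSO were added to PPARg UAS-bla HEK293H cells for 17 h at 37C, and reporter expression was quantified by fluorescence intensity after 1 h with LiveBLAzer B/G FRET substrate.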

Sequence of Aryl hydrocarbon receptor (Homo sapiens) (P35869 whole entry, looked up): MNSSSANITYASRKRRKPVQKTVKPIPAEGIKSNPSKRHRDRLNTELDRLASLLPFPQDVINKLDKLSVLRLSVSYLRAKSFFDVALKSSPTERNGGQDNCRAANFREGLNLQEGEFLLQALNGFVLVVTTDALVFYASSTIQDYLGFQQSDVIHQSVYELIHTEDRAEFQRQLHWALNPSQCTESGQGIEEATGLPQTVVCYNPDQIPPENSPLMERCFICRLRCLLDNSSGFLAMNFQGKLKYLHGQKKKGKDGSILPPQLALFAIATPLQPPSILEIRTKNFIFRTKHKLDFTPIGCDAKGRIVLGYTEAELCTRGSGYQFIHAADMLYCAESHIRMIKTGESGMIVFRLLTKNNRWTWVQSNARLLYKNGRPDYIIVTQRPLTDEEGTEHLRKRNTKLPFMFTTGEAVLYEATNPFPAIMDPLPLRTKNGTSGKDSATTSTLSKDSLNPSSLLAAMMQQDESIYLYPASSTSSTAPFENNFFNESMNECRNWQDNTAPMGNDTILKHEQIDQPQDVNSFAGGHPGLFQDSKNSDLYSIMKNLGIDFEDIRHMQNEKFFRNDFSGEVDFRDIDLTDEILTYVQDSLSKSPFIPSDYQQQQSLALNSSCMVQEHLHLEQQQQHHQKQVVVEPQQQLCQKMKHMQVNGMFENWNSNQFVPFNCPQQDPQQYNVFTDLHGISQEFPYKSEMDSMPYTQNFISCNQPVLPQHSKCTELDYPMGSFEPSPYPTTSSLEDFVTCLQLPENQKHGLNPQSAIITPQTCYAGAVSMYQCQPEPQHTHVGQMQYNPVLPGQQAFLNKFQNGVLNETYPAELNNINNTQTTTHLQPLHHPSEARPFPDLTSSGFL
Sequence of Peroxisome proliferator-activated receptor gamma (Homo sapiens) (P37231 whole entry, looked up): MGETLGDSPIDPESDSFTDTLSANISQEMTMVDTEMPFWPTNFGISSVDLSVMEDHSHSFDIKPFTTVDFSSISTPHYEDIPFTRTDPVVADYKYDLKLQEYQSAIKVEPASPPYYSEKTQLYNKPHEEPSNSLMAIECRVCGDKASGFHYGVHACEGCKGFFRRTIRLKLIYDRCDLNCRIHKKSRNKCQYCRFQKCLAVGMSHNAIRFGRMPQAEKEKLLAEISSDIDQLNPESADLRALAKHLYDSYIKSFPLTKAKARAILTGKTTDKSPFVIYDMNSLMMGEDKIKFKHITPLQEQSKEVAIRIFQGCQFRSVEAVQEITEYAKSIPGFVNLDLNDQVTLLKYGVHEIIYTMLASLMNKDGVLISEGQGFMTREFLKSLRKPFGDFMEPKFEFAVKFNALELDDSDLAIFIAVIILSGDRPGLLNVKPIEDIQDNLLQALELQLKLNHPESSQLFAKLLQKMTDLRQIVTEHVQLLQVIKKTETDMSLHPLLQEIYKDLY

Consider `CO[C@H](C(=O)[C@@H](O)[C@@H](C)O)C1Cc2cc3cc(O[C@H]4C[C@@H](O[C@H]5C[C@@H](O)[C@H](O)[C@@H](C)O5)[C@@H](O)[C@@H](C)O4)c(C)c(O)c3c(O)c2C(=O)[C@H]1O[C@H]1C[C@@H](O[C@H]2C[C@@H](O[C@H]3C[C@](C)(O)[C@H](O)[C@@H](C)O3)[C@H](O)[C@@H](C)O2)[C@H](O)[C@@H](C)O1` (some centres not stated), for which the Potency result in assay [1] is “inactive”. Further, the Potency in assay [2] was 0.237 µM (active).

For `C=C1C(=C/C=C2\CCC[C@]3(C)[C@@H]([C@H](C)CCCC(C)C)CC[C@@H]23)C[C@@H](O)C[C@@H]1O`, the Potency entry in assay [1] is “inactive”.

Turning to `C[C@]12O[C@H](C[C@]1(O)CO)n1c3ccccc3c3c4c(c5c6ccccc6n2c5c31)CNC4=O`, the results for the Potency in assay [1], in assay [2] and in assay [3] were 23.7 µM (active), 0.531 µM (active) and 18.8 µM (active), respectively.

`CCCCCCCC/C=C\CCCCCCCC(=O)N(CCO)CCO`: the Potency result in assay [1], in assay [2] and in assay [3] was “inactive” in each case.

Consider `CC[C@@H](C)CCCCC(=O)N[C@@H](CCNCS(=O)(=O)O)C(=O)N[C@H](C(=O)N[C@@H](CCNCS(=O)(=O)O)C(=O)N[C@H]1CCNC(=O)[C@H]([C@@H](C)O)NC(=O)[C@H](CCNCS(=O)(=O)O)NC(=O)[C@H](CCNCS(=O)(=O)O)NC(=O)[C@H](CC(C)C)NC(=O)[C@@H](CC(C)C)NC(=O)[C@H](CCNCS(=O)(=O)O)NC1=O)[C@@H](C)O` (X3-[Dab(CH2SO3H)]T[Dab(CH2SO3H)][Dab][Dab(CH2SO3H)][dL]L[Dab(CH2SO3H)][Dab(CH2SO3H)]T; lactam 4-C), for which the Potency result in assay [1] and in assay [2] was “inactive” throughout.

Take `C=N[C@@H](C(=O)N[C@@H]1C(=O)N2[C@@H]1SC(C)(C)[C@@H]2C(=O)O)c1ccccc1`: the Potency result in assay [1], in assay [2] and in assay [3] was “inactive” in each case.

Regarding `CCOc1ccc(S(=O)(=O)O)c2cccnc12`, the Potency result in assay [1], in assay [2] and in assay [3] was “inactive” in each case.

`CCN1CCCC1CNC(=O)c1cc(S(=O)(=O)CC)ccc1OC` (configuration not stated): the Potency entry in assay [1], in assay [2], in assay [3] and in assay [4] was “inactive” throughout.

Consider `CCc1ncnc2cc(OC)c(OC)cc12`, for which the Potency result in assay [1], in assay [2] and in assay [3] was “inactive” throughout.

`c1ccc(-c2ccc(C(c3ccccc3)n3ccnc3)cc2)cc1` (configuration not stated): the Potency result in assay [1], in assay [3] and in assay [4] was “inactive” each time. The Potency in assay [2] is 1.06 µM (active).

Take `CCOC(=O)Cc1ccc(-c2ccccc2)cc1`: the Potency result in assay [1], in assay [2] and in assay [3] was “inactive” each time.

Take `Nc1ccc(N)c([N+](=O)[O-])c1`: the Potency is 61.1 µM (active) in assay [1] and 24.3 µM (active) in assay [2].

`CC1(C)C[C@@H]1C(=O)N/C(=C\CCCCSC[C@H](N)C(=O)O)C(=O)O`: the Potency entry in assay [1], in assay [2] and in assay [3] was “inactive” in each case.

As to `Nc1c(CC(=O)O)cccc1C(=O)c1ccccc1`, the Potency entry in assay [1], in assay [2] and in assay [3] was “inactive” in each case.

Take `CCC(NC(C)C)C(O)c1ccc(O)c(O)c1` (configuration not stated): the Potency result in assay [1], in assay [2] and in assay [3] was “inactive” throughout.

With `CC12CCC(C1)C(C)(C)C2=O` (configuration not stated), the Potency entry in assay [1], in assay [2], in assay [3] and in assay [4] was “inactive” each time.

In the case of `O=C(O)[C@H]1CN(C/C=C/P(=O)(O)O)CCN1`, the Potency entry in assay [1] was “inactive”.

On to `CO/N=C(\C(=O)N[C@@H]1C(=O)N2C(C(=O)[O-])=C(C[n+]3cccc4c3CCC4)CS[C@H]12)c1csc(N)n1`, for which the Potency entry in assay [1], in assay [2] and in assay [3] was “inactive” throughout.

In the case of `CO[C@H]1C[C@@H]2CC[C@@H](C)[C@@](O)(O2)C(=O)C(=O)N2CCCC[C@H]2C(=O)O[C@H]([C@H](C)C[C@@H]2CC[C@@H](O)[C@H](OC)C2)CC(=O)[C@H](C)C=C(C)[C@@H](O)[C@@H](OC)C(=O)[C@H](C)C[C@H](C)/C=C/C=CC=C1C`, the Potency in assay [1] is 23.7 µM (active) and 26.6 µM (active); in assay [3], 13.3 µM (active) and 26.6 µM (active). Moreover, the Potency result in assay [2] was “inactive”.

For `CC1CCCCN1CCCOC(=O)c1ccccc1` (configuration not stated), the Potency result in assay [1], in assay [2] and in assay [3] was “inactive” each time.

Consider `CCOc1cc(CC(=O)N[C@@H](CC(C)C)c2ccccc2N2CCCCC2)ccc1C(=O)O`, for which the Potency entry in assay [1], in assay [2] and in assay [3] was “inactive” throughout.

For the molecule `CC1(C)S[C@@H]2[C@H](NC(=O)[C@H](N)c3ccc(O)cc3)C(=O)N2[C@H]1C(=O)O`, the Potency result in assay [1], in assay [2] and in assay [3] was “inactive” throughout.

Turning to `CC[C@@]1([C@@H]2O[C@@H]([C@H]3O[C@@](O)(CO)[C@H](C)C[C@@H]3C)C[C@@H]2C)CC[C@H]([C@]2(C)CC[C@]3(C[C@H](O)[C@@H](C)[C@@H]([C@@H](C)[C@@H](OC)[C@H](C)C(=O)O)O3)O2)O1` (stereo in doubt), the Potency entry in assay [1], in assay [2] and in assay [3] was “inactive” in each case.

Turning to `CN=C(N)NCCC[C@H](N)C(=O)O`, the Potency entry in assay [1], in assay [2] and in assay [3] was “inactive” throughout.

`Nc1nc(NC2CC2)c2ncn([C@@H]3C=C[C@@H](CO)C3)c2n1`: the Potency entry in assay [1], in assay [3] and in assay [4] was “inactive” each time. The Potency in assay [2] is 8.41 µM (active).

Regarding `C=CCN1C(=O)C(CC(C)C)NC1=S` (configuration not stated), the Potency result in assay [1], in assay [2], in assay [3] and in assay [4] was “inactive” in each case.

With `CC(C)c1ncc([N+](=O)[O-])n1C`, the Potency entry in assay [1], in assay [2], in assay [3] and in assay [4] was “inactive” throughout.

Regarding `CSCC[C@H](NC(=O)[C@H](Cc1ccc(OS(=O)(=O)O)cc1)NC(=O)[C@@H](N)CC(=O)O)C(=O)NCC(=O)N[C@@H](Cc1c[nH]c2ccccc12)C(=O)N[C@@H](CCSC)C(=O)N[C@@H](CC(=O)O)C(=O)N[C@@H](Cc1ccccc1)C(N)=O`, the Potency entry in assay [1], in assay [2], in assay [3] and in assay [4] was “inactive” in each case.

Turning to `O=C1c2c(O)cccc2[C@H]([C@@H]2O[C@H](CO)[C@@H](O)[C@H](O)[C@H]2O)c2cc(CO)cc(O)c21`, the Potency result in assay [1], in assay [2], in assay [3] and in assay [4] was “inactive” in each case.

With `N#Cc1c(N(CC(=O)O)CC(=O)O)sc(C(=O)O)c1CC(=O)O`, the Potency result in assay [1], in assay [2], in assay [3] and in assay [4] was “inactive” each time.
